Source: PubChem BioAssay (several laboratories)
TIM10 inh: TIM10 yeast growth inhibition; S. cerevisiae TIM10 strain growth, BacTiter-Glo luminescence, 24 h; hit rate 1.4% among 330,000; inhibition, % at 10 µM;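 active = inhibition of 40% or more at the single tested concentration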;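 also: wild-type TIM10 isogenic control strain grown at permissive 25 °C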
NALP3 yeast inh: inhibitors of NALP3 inflammasome in yeast; inhibition, % at 10 µM; hit rate 0.39% among 330,000; Yeast reconstituted NLRP3/ASC/caspase-1, beta-gal luminescence, 24 h;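 active = inhibition of 50% or more; inactive = inhibition below 50%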;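 also: plate controls were induced DMSO wells for no effect and uninduced yeast grown without galactose for full effect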
tim10-1 inh: tim10-1 yeast growth inhibition; hit rate 2.2% among 330,000; S. cerevisiae tim10-1 ts strain growth, BacTiter-Glo, 24 h; inhibition, % at 20 µM;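 active = inhibition of at least 40%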;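 also: mutant grown at 25 °C; 0% = DMSO wells with yeast and 100% = wells holding no yeast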
SKKanGAS inh: inhibitors of SKKanGAS S. pyogenes growth in kanamycin (SK-promoter or general growth effect). inhibition, % at 7.5 µM. hit rate 1.3% among 300,000. BacTiter-Glo, 6 h;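 active = mean replicate score, as percent of positive control median, at least 50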;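 also: strain carries kanamycin resistance gene driven by streptokinase promoter and grows in 40 µg/ml kanamycin; loss of luminescence reflects streptokinase promoter inhibition or plain growth inhibition; 0% = median of DMSO wells and 100% = positive control at its reference dose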
PfHsp90 yeast 2: growth inhibition of yeast expressing Plasmodium Hsp90; S. cerevisiae expressing PfHsp90, BacTiter-Glo ATP, 48 h; yeast lacking PDR1 and PDR3 efflux regulators; hit rate 0.32% among 310,000; inhibition, % at 9.4 µM;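 active = every replicate shows inhibition above about 80%, whatever the replicate mean, limit read from the data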;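 also: 0% = DMSO neutral controls and 100% = 20 µM radicicol positive controls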
tim23-1 inh: inhibits growth of tim23-1 mutant yeast; inhibition, % at 20 µM; S. cerevisiae tim23-1 growth, BacTiter-Glo luminescence, 24 h; hit rate 1.3% among 330,000;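 active = growth inhibition of the mutant yeast at or above 50%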;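 also: temperature-sensitive mutant grown at 25 °C; plate controls were DMSO-treated mutant yeast for no effect and medium wells lacking yeast for full effect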
tim10-1 conf: confirmation of tim10-1 mutant yeast growth inhibitors; hit rate 56% among 7,400; AID 463213; inhibition, % at 20 µM; shares compounds with tim10-1 inh; S. cerevisiae tim10-1 ts strain growth, BacTiter-Glo, 24 h;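 active = inhibition of yeast growth at or above a set limit in either of two repeat tests at 20 µM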;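 also: tim10-1 mutant grown at permissive 25 °C to find synthetic lethal compounds; 0% = DMSO yeast wells and 100% = medium wells without yeast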
TIM10 conf: confirmation of TIM10 yeast growth inhibitors; shares compounds with TIM10 inh; S. cerevisiae tim10 strain growth, BacTiter-Glo luminescence, 24 h; inhibition, % at 10 µM; hit rate 63% among 4,600;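 active = inhibition of yeast growth at or above a set limit in either of two replicates at 10 µM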;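 also: this counterscreen used the strain with wild-type TIM10; 0% = yeast with DMSO and 100% = medium wells lacking yeast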
tim23-1 conf: tim23-1 yeast growth inhibition, confirmed; shares compounds with tim23-1 inh; S. cerevisiae tim23-1 growth, BacTiter-Glo luminescence, 24 h; inhibition, % at 20 µM; hit rate 83% among 4,400; AID 463218;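 active = inhibition above about 39% in either of two replicate wells at 20 µM, limit read from the data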;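 also: temperature-sensitive tim23-1 mutant grown at 25 °C; 0% = DMSO wells with yeast and 100% = medium wells without yeast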
Numbers without * were called inactive. Rows were chosen to be rich in hits. Some 4.6% of all compounds tested hit in one or more screens of this group.

COc1cccc(/C=C2\SC(=S)N(CCCC(=O)N3CCCCC3CCO)C2=O)c1 (stereo unspecified) was read as TIM10 inh 19, NALP3 yeast inh 10, tim10-1 inh 50*, SKKanGAS inh -4, PfHsp90 yeast 2 -40, tim23-1 inh 52*, tim10-1 conf 20 and tim23-1 conf 55*.
For Cc1c(C2(O)CCCCC2)[nH]c2cc(C(F)(F)F)ccc12 the results were TIM10 inh 25, NALP3 yeast inh 31, tim10-1 inh 42*, PfHsp90 yeast 2 67, tim23-1 inh 56*, tim10-1 conf 22 and tim23-1 conf 64*.
For COc1ccc2c(c1)-c1nc(NC(=O)c3ccco3)sc1CC2 the results were TIM10 inh 25, NALP3 yeast inh 16, tim10-1 inh 58*, SKKanGAS inh 14, PfHsp90 yeast 2 -9, tim23-1 inh 57*, tim10-1 conf 53* and tim23-1 conf 61*.
CCc1ccc(/C=C2\SC(=S)N(CCCC(=O)Nc3ccccn3)C2=O)cc1 was read as TIM10 inh 13, NALP3 yeast inh 17, tim10-1 inh 3, SKKanGAS inh 5, PfHsp90 yeast 2 4 and tim23-1 inh 0.
For N/C(=N\OC(=O)c1ccc([N+](=O)[O-])cc1Cl)c1ccccn1 the results were TIM10 inh 42*, NALP3 yeast inh 15, tim10-1 inh 53*, SKKanGAS inh 2, PfHsp90 yeast 2 6, tim23-1 inh 59*, tim10-1 conf 45*, TIM10 conf 52* and tim23-1 conf 65*.
For COc1ccc2cc3cc(C(=O)N4CCN(c5ccccn5)CC4)oc3nc2c1 the results were TIM10 inh 55*, NALP3 yeast inh 22, tim10-1 inh 44*, SKKanGAS inh 12, PfHsp90 yeast 2 -23, tim23-1 inh 54*, tim10-1 conf 27, TIM10 conf 59* and tim23-1 conf -2.
Screening Oc1ccccc1N=Cc1c(O)ccc2ccccc12 returned TIM10 inh 38, NALP3 yeast inh 28, tim10-1 inh 42*, SKKanGAS inh 20, PfHsp90 yeast 2 -16, tim23-1 inh 66*, tim10-1 conf 30 and tim23-1 conf 79*.
Screening CCOC(=O)N1CCN(c2ncnc3scc(-c4ccc(Cl)cc4)c23)CC1 returned TIM10 inh 32, NALP3 yeast inh 17, tim10-1 inh 46*, SKKanGAS inh 2, PfHsp90 yeast 2 -7, tim23-1 inh 57*, tim10-1 conf 40* and tim23-1 conf 44*.
`CCc1ccc2oc(-c3ccc(NC(C)=O)cc3)nc2c1` gave TIM10 inh 11, NALP3 yeast inh 32, tim10-1 inh 3, SKKanGAS inh -16, PfHsp90 yeast 2 -5 and tim23-1 inh 34.
Screening COc1cc(C(=S)N2CCCC2)ccc1OCc1ccc(C)cc1 returned TIM10 inh -27, NALP3 yeast inh 26, tim10-1 inh -20, SKKanGAS inh -2, PfHsp90 yeast 2 -2 and tim23-1 inh 12.
For O=C(OCn1ncc(Br)c(Br)c1=O)c1ccc(F)cc1 the results were TIM10 inh 71*, NALP3 yeast inh 1, tim10-1 inh 73*, SKKanGAS inh 13, PfHsp90 yeast 2 99*, tim23-1 inh 55*, tim10-1 conf 65*, TIM10 conf -14 and tim23-1 conf 38.
Screening c1cn2c(Nc3ccc4c(c3)OCCO4)c(-c3ccc(N4CCOCC4)cc3)nc2cn1 returned TIM10 inh 15, NALP3 yeast inh 0, tim10-1 inh 6, SKKanGAS inh 8, PfHsp90 yeast 2 -7 and tim23-1 inh 9.
Screening Cc1sc2ncnc(N3CCCCC3)c2c1C returned TIM10 inh 5, NALP3 yeast inh 19, tim10-1 inh 19, SKKanGAS inh 0, PfHsp90 yeast 2 -13 and tim23-1 inh 39.
`COc1ccc(C/C(N)=N/OC(=O)c2cccs2)cc1` gave TIM10 inh 77*, NALP3 yeast inh 4, tim10-1 inh 46*, SKKanGAS inh 4, PfHsp90 yeast 2 -36, tim23-1 inh 85*, tim10-1 conf 63*, TIM10 conf 74* and tim23-1 conf 80*.
For CCC(CO)NCC(O)COCc1ccc2c(c1)OCO2 (stereo unspecified) the results were TIM10 inh 2, NALP3 yeast inh 5, tim10-1 inh 7, SKKanGAS inh 0, PfHsp90 yeast 2 -5 and tim23-1 inh -14.
For CC(=O)N=c1sccn1CC(O)c1ccc(Br)cc1 (stereo unspecified) the results were TIM10 inh 16, NALP3 yeast inh 0, tim10-1 inh 6, SKKanGAS inh 2, PfHsp90 yeast 2 14 and tim23-1 inh 16.
`Cc1cc(SCC(=O)N/N=C/c2ccccc2C(=O)O)c(C)cc1Br` gave TIM10 inh 3, NALP3 yeast inh 3, tim10-1 inh 18, SKKanGAS inh 0, PfHsp90 yeast 2 12 and tim23-1 inh 28.
Screening COc1ccc(OC)c(NC(=O)CSc2nnc(Cn3nnc4ccccc43)n2C)c1 returned TIM10 inh 0, NALP3 yeast inh 14, tim10-1 inh 13, SKKanGAS inh -6, PfHsp90 yeast 2 -5 and tim23-1 inh 12.
For O=C(NNC(=O)c1ccc(Oc2cc(Cl)cc(Cl)c2)o1)c1ccccc1 the results were TIM10 inh -4, NALP3 yeast inh 20, tim10-1 inh 12, SKKanGAS inh -8, PfHsp90 yeast 2 -6 and tim23-1 inh 18.
Screening Cc1cc(C(F)(F)F)c2sc(N)nc2n1 returned TIM10 inh -17, NALP3 yeast inh 5, tim10-1 inh -6, SKKanGAS inh 9, PfHsp90 yeast 2 1 and tim23-1 inh 7.
For S=C(Nc1ccccc1)Nc1nc2ccccc2n1CCOc1ccccc1 the results were TIM10 inh 11, NALP3 yeast inh 18, tim10-1 inh 38, SKKanGAS inh 42, PfHsp90 yeast 2 -101 and tim23-1 inh 11.
O=C(ONC1=NCCCCC1)c1c(F)cccc1F was read as TIM10 inh 44*, NALP3 yeast inh 7, tim10-1 inh 51*, SKKanGAS inh -6, PfHsp90 yeast 2 -49, tim23-1 inh 53*, tim10-1 conf 45*, TIM10 conf 33* and tim23-1 conf 59*.
